In PubChem BioAssay:
Active and inactive are the calls of the source.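 The calls were made as follows, unless noted: active = compound raises insulin release from rat beta cells at 5 mM glucose, no numeric limit stated; inactive = the rest.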

Assay: Wnt pathway potentiators raising nuclear beta-catenin – imaging, WNT3A-conditioned medium, mouse C2C12, NPC library, primary screen (AID 1117326); also: reference of the scale not given here
Conditions: stimulation, at 2 µM, stronger effect = higher value

Row | SMILES | nuclear beta-catenin stimulation [%]
1 | O=C1NCN(c2ccccc2)C12CCN(CCCOc1ccc(F)cc1)CC2 | 8.5
2 | Fc1cc(Br)ccc1CBr | 13
3 | ClC1=C(Cl)C2(Cl)C(CBr)CC1(Cl)C2(Cl)Cl (stereo unspecified) | 5.3
4 | C=CCN1CC[C@]23CCCC[C@H]2[C@H]1Cc1ccc(O)cc13 | 0.3
5 | COP(=S)(OC)Oc1ccc(Sc2ccc(OP(=S)(OC)OC)cc2)cc1 | -0.8
6 | CC1(C)[C@H](C=C(Cl)Cl)[C@@H]1C(=O)OCc1c(F)c(F)cc(F)c1F | -1.8
7 | CN(C)C(=S)SSC(=S)N(C)C | 48.7
8 | CN1C[C@H](CNC(=O)OCc2ccccc2)C[C@@H]2c3cccc4c3c(cn4C)C[C@H]21 | 5.7
9 | COc1ccc2c(c1OC)C(=O)O[C@H]2[C@@H]1c2cc3c(cc2CCN1C)OCO3 | 7.9
10 | CCOC(=O)C=C(C)C=CC[C@@H](C)CCCC(C)C | -0.1
11 | COC(=O)C(Cl)C(=O)OC | 6.8
12 | COCC(C)N(C(=O)CCl)c1c(C)csc1C (stereo unspecified) | 2.6
13 | c1ccc2c(c1)Sc1ccccc1N2CC1CN2CCC1CC2 (stereo unspecified) | -0.7
14 | COc1cccc2c1C(=O)c1c(O)c3c(c(O)c1C2=O)C[C@@](O)(C(=O)CO)CC3OC1CC(N2CCOC(OC)C2)C(O)C(C)O1 (stereo partly specified) | 47.6

Assay: stimulators of insulin release from INS-1E, primary screen, cell-based, 5 mM glucose, NPC library (AID 1117329); also: reference of the scale not given here
Conditions: rat INS-1E insulin secretion, at 10 µM, stronger effect = higher value

Row | SMILES | insulin secretion stimulation
15 | ClC1=C(Cl)C2(Cl)C(CBr)CC1(Cl)C2(Cl)Cl (stereo unspecified) | 0.2% (inactive)
16 | C=CCN1CC[C@]23CCCC[C@H]2[C@H]1Cc1ccc(O)cc13 | 12.2% (inactive)
17 | COP(=S)(OC)Oc1ccc(Sc2ccc(OP(=S)(OC)OC)cc2)cc1 | 0.05% (inactive)
18 | CC1(C)[C@H](C=C(Cl)Cl)[C@@H]1C(=O)OCc1c(F)c(F)cc(F)c1F | 0.45% (inactive)
19 | CCOC(=O)C=C(C)C=CC[C@@H](C)CCCC(C)C | 1.05% (inactive)
20 | COCC(C)N(C(=O)CCl)c1c(C)csc1C (stereo unspecified) | 0.7% (inactive)
21 | c1ccc2c(c1)Sc1ccccc1N2CC1CN2CCC1CC2 (stereo unspecified) | 11.5% (inactive)
22 | CC(C)(C)c1ccc(O)cc1 | 0% (inactive)
23 | COc1cccc2c1C(=O)c1c(O)c3c(c(O)c1C2=O)C[C@@](O)(C(=O)CO)CC3OC1CC(N2CCOC(OC)C2)C(O)C(C)O1 (stereo partly specified) | 1.1% (inactive)

Assay: growth inhibition of GSK3B-pretreated HCT116 cells – cell-based, CellTiter-Glo, 0.2 to 20 µM (AID 1117336;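 active = compounds lowering colon cancer cell viability after pretreatment blocking the GSK3B kinase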)
Conditions: HCT116 viability after GSK3B inhibitor, at 20 µM, stronger effect = higher value

Row | SMILES | viability decrease
24 | O=C1NCN(c2ccccc2)C12CCN(CCCOc1ccc(F)cc1)CC2 | 84.2% (active)
25 | Fc1cc(Br)ccc1CBr | 3.1% (inactive)
26 | CN(C)C(=S)SSC(=S)N(C)C | 65% (active)
27 | CN1C[C@H](CNC(=O)OCc2ccccc2)C[C@@H]2c3cccc4c3c(cn4C)C[C@H]21 | 93.3% (active)
28 | COc1ccc2c(c1OC)C(=O)O[C@H]2[C@@H]1c2cc3c(cc2CCN1C)OCO3 | 19.2% (inactive)
29 | COC(=O)C(Cl)C(=O)OC | 51.9% (active)
30 | CC(C)(C)c1ccc(O)cc1 | -1.5% (inactive)

Assay: inhibition of endothelial tube formation, primary screen, imaging, VEGF stimulated, CD31 staining, tube area, NPC library (AID 1117340;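 active = compound that reduces growth-factor-driven endothelial tube area in a mixed cell culture, no cutoff stated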)
Conditions: VEGF-stimulated ADSC/ECFC co-culture, at 10 µM, stronger effect = higher value

Row | SMILES | tube area decrease
31 | Fc1cc(Br)ccc1CBr | -4.2% (inactive)
32 | CN(C)C(=S)SSC(=S)N(C)C | 39.3% (inactive)
33 | CC(C)(C)c1ccc(O)cc1 | -21.2% (inactive)

Assay: GLP1 release stimulators, primary, NCI-H716, NPC library (AID 1117341;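 active = compound raises GLP1 secretion from the human gut endocrine cells, with no numeric limit stated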; also: reference of the scale not given here)
Conditions: NCI-H716 cells, at 10 µM, stronger effect = higher value

Row | SMILES | GLP1 secretion stimulation
34 | ClC1=C(Cl)C2(Cl)C(CBr)CC1(Cl)C2(Cl)Cl (stereo unspecified) | 16.3% (inactive)
35 | C=CCN1CC[C@]23CCCC[C@H]2[C@H]1Cc1ccc(O)cc13 | 8.3% (inactive)
36 | COP(=S)(OC)Oc1ccc(Sc2ccc(OP(=S)(OC)OC)cc2)cc1 | -8.7% (inactive)
37 | CC1(C)[C@H](C=C(Cl)Cl)[C@@H]1C(=O)OCc1c(F)c(F)cc(F)c1F | -5.4% (inactive)
38 | CCOC(=O)C=C(C)C=CC[C@@H](C)CCCC(C)C | -6.5% (inactive)
39 | COCC(C)N(C(=O)CCl)c1c(C)csc1C (stereo unspecified) | -0.9% (inactive)
40 | c1ccc2c(c1)Sc1ccccc1N2CC1CN2CCC1CC2 (stereo unspecified) | 26.8% (active)
41 | CC(C)(C)c1ccc(O)cc1 | 3.8% (inactive)
42 | COc1cccc2c1C(=O)c1c(O)c3c(c(O)c1C2=O)C[C@@](O)(C(=O)CO)CC3OC1CC(N2CCOC(OC)C2)C(O)C(C)O1 (stereo partly specified) | 7.5% (inactive)

Assay: HCT116 colon cancer cell growth inhibition, primary screen, CellTiter-Glo luminescence, NPC library (AID 1117342;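 active = compounds that lower survival of HCT116 colon cancer cells in the luminescence readout, no numeric limit stated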)
Conditions: at 20 µM (top of the series)

Row | SMILES | inhibition of viability
43 | O=C1NCN(c2ccccc2)C12CCN(CCCOc1ccc(F)cc1)CC2 | 59.4% (active)
44 | Fc1cc(Br)ccc1CBr | -1.5% (inactive)
45 | CN(C)C(=S)SSC(=S)N(C)C | 16.3% (inactive)
46 | CN1C[C@H](CNC(=O)OCc2ccccc2)C[C@@H]2c3cccc4c3c(cn4C)C[C@H]21 | 94% (active)
47 | COc1ccc2c(c1OC)C(=O)O[C@H]2[C@@H]1c2cc3c(cc2CCN1C)OCO3 | 19.8% (inactive)
48 | COC(=O)C(Cl)C(=O)OC | 37.3% (inactive)
49 | CC(C)(C)c1ccc(O)cc1 | 7.9% (inactive)

Assay: reduced SW480 viability measured with CellTiter-Glo, NPC library, primary (AID 1117343;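 active = compounds that lower viability of the colon cancer cells in the luminescence readout, with no numeric limit stated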)
Conditions: CellTiter-Glo luminescence; at 20 µM (top of the series)

Row | SMILES | viability decrease (inhibition)
50 | O=C1NCN(c2ccccc2)C12CCN(CCCOc1ccc(F)cc1)CC2 | 91% (active)
51 | Fc1cc(Br)ccc1CBr | 5.9% (inactive)
52 | CN(C)C(=S)SSC(=S)N(C)C | 62.7% (active)
53 | CN1C[C@H](CNC(=O)OCc2ccccc2)C[C@@H]2c3cccc4c3c(cn4C)C[C@H]21 | 101% (active)
54 | COc1ccc2c(c1OC)C(=O)O[C@H]2[C@@H]1c2cc3c(cc2CCN1C)OCO3 | 3.5% (inactive)
55 | COC(=O)C(Cl)C(=O)OC | -7.9% (inactive)
56 | CC(C)(C)c1ccc(O)cc1 | 15.7% (inactive)
